# Measured values as given in PubChem BioAssay (NCI).
# This is part of a sample that, as a whole, favours compounds with a hit. Of some 83,000 tested, about 20% had one in any assay.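 Assay: single dose, 48 h. Readout: percent growth (0 = no net growth; negative = cell death). Active: <10.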 A number with no mark means an inactive call. The source made the active and inactive calls.
# Test system: UO-31 renal
# Test: NCI-60 one-dose screen, 48 h (100 = growth as untreated, 0 = no growth, -100 = all killed)
# Conditions: 10 µM unless noted
row,Compound,growth
1,NC(=O)C(=O)c1ccccc1NC=O,60.9%
2,N#Cc1c(-c2ccccc2)[nH]c2ncc(-c3ccccc3)n2c1=O,65.4%
3,O=S(=O)(Nc1cc(Cl)ccc1Cl)c1ccc(-c2cnc(C3CC3)o2)cc1,49.6%
4,COc1cc(C2CC(c3ccc(Nc4nc(Nc5ccc(Cl)cc5)nc(Nc5ccc(Cl)cc5)n4)cc3)=NN2C(C)=O)cc(OC)c1OC (stereo not drawn),84.8%
5,N#Cc1c(-c2ccc(Cl)cc2)c(C#N)c2c(C#N)c(N)nn2c1N,67.1%
6,CC(=O)N1N=C(c2ccc(Nc3nc(Nc4ccccc4)nc(Nc4ccccc4)n3)cc2)CC1c1cccc([N+](=O)[O-])c1 (stereo not drawn),63.9%
7,N#CC1=C(c2ccccc2)Nc2c(c(-c3ccc(Cl)cc3)nn2-c2ccccc2)C12C(=O)Nc1ccc(Cl)cc12 (stereo not drawn),47.8%
8,O=C(Nc1nc2ccc(C(=O)N3CCN(/C=C/c4ccccc4)CC3)cc2s1)c1ccc(NCCc2ccccc2)c([N+](=O)[O-])c1,37.8%
9,Cc1ccc(/C=C2\COc3ccc(O)cc3C2=O)cc1,58.9%
10,CCNCCNc1cc(C2CCCCC2)c(C#N)c2nc3ccccc3n12,-41% (active)
11,Nc1c(C(=O)Nc2ccncc2)sc2nc3c(cc12)C(O)CCC3 (stereo not drawn),81.8%
12,C=CCN=c1sc2c(n1NC(=O)c1cc3ccc1CCc1ccc(cc1)CC3)C(=O)c1ccccc1C2=O,-35.2% (active)
13,Cc1nc2sc(C(=O)Nc3cccc(Br)c3)c(N)c2cc1C(O)c1ccccc1 (stereo not drawn),48.4%
